target: ETV1 (Homo sapiens, UniProt P50549 1-477); assay: DAPPL (digital affinity profiling via proximity ligation, sequencing); 10 mM Tris-HCl pH 7.5, 50 mM NaCl, 1 mM DTT, 4% glycerol, room temperature, 30 min; GST-TFs on glutathione beads, 16-mer random dsDNA library, 0.1% formaldehyde crosslink after washing; high values mean tight binding; details: protein: recombinant; tags: N-terminal GST; dsDNA, one strand shown
How it was run: (§1)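 The binding signal reported is, for every hexamer, its read frequency for a factor over its read frequency for the tag-only sample. Reads came from pools of yeast-expressed, GST-fused human transcription factors on glutathione beads, barcoded with DNA and mixed with that sample, which were incubated with 200 nmole of a random double-stranded 16-mer DNA library in Tris/NaCl/DTT/glycerol buffer at room temperature for 30 min. After washing, the pools were crosslinked with 0.1% formaldehyde, proximity-ligated with BsaI/T4 ligase for 1 h at 37 °C, PCR-amplified and sequenced on an Illumina NextSeq500.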

Chain of ETV1 (P50549 whole entry, the tested form may be a part): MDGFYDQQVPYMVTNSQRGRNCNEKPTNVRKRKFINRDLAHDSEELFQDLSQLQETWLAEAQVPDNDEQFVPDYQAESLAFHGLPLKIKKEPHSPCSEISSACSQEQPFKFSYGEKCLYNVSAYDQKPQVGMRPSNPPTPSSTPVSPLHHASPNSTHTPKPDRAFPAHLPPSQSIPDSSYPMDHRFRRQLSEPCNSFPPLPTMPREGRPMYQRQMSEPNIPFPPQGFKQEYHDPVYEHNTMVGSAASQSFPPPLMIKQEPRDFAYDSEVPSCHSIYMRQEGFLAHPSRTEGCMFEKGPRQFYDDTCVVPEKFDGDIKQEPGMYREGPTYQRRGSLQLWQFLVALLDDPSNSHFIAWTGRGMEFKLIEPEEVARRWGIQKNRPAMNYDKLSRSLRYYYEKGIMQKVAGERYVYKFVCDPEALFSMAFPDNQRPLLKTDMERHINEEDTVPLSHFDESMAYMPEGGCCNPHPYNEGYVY

Point of comparison: TATTCA, binding signal 1.28 fold enrichment (6-mer frequency, TF over GST control). Against it:
- CCTACT — higher, 1.49 fold enrichment (6-mer frequency, TF over GST control)
- TCCTAG — higher, 1.41 fold enrichment (6-mer frequency, TF over GST control)
- GCACTT — higher, 1.86 fold enrichment (6-mer frequency, TF over GST control)
- TATCAT — lower, 1.13 fold enrichment (6-mer frequency, TF over GST control)
- ATAGTA — lower, 1.13 fold enrichment (6-mer frequency, TF over GST control)
- TCATCC — higher, 1.35 fold enrichment (6-mer frequency, TF over GST control)
- CCATAA — lower, 1.23 fold enrichment (6-mer frequency, TF over GST control)
- TACGCG — lower, 1.23 fold enrichment (6-mer frequency, TF over GST control)
- TAATCT — higher, 1.52 fold enrichment (6-mer frequency, TF over GST control)
- GCTTGC — lower, 1.25 fold enrichment (6-mer frequency, TF over GST control)
- TTCGTT — higher, 1.39 fold enrichment (6-mer frequency, TF over GST control)
- TCAACC — lower, 1.23 fold enrichment (6-mer frequency, TF over GST control)
- TGCTAT — higher, 1.31 fold enrichment (6-mer frequency, TF over GST control)
- CTACTC — higher, 1.32 fold enrichment (6-mer frequency, TF over GST control)
- ATCAAC — lower, 1.1 fold enrichment (6-mer frequency, TF over GST control)
- CTTGCG — higher, 1.41 fold enrichment (6-mer frequency, TF over GST control)
- ATGTTC — higher, 1.3 fold enrichment (6-mer frequency, TF over GST control)
- ATGAGC — lower, 1.14 fold enrichment (6-mer frequency, TF over GST control)
- AAATCA — lower, 1.18 fold enrichment (6-mer frequency, TF over GST control)
- TGACCC — lower, 1.25 fold enrichment (6-mer frequency, TF over GST control)
- TAAATT — lower, 1.17 fold enrichment (6-mer frequency, TF over GST control)
- TCCTTG — higher, 1.35 fold enrichment (6-mer frequency, TF over GST control)
- CCATAT — lower, 1.2 fold enrichment (6-mer frequency, TF over GST control)
- CTAACT — the same, 1.28 fold enrichment (6-mer frequency, TF over GST control)
- CTGCTT — higher, 1.73 fold enrichment (6-mer frequency, TF over GST control)
- AATTAC — higher, 1.34 fold enrichment (6-mer frequency, TF over GST control)
- TGTGCT — lower, 1.18 fold enrichment (6-mer frequency, TF over GST control)
- ATACAA — lower, 1.13 fold enrichment (6-mer frequency, TF over GST control)
- TTACTA — lower, 1.23 fold enrichment (6-mer frequency, TF over GST control)
- ACTCGT — lower, 1.13 fold enrichment (6-mer frequency, TF over GST control)
- AAACAA — higher, 1.32 fold enrichment (6-mer frequency, TF over GST control)
- AAAAAG — lower, 1.26 fold enrichment (6-mer frequency, TF over GST control)
- CCCGAT — lower, 1.08 fold enrichment (6-mer frequency, TF over GST control)
- CAATTA — lower, 1.09 fold enrichment (6-mer frequency, TF over GST control)
- CTTTTG — higher, 1.3 fold enrichment (6-mer frequency, TF over GST control)
- ACGTCC — higher, 1.63 fold enrichment (6-mer frequency, TF over GST control)
- CCCTTC — higher, 1.51 fold enrichment (6-mer frequency, TF over GST control)
- ATGACA — the same, 1.28 fold enrichment (6-mer frequency, TF over GST control)
- AATCAA — lower, 1.19 fold enrichment (6-mer frequency, TF over GST control)

target: T1, ERF (Homo sapiens, UniProt P50548 1-548); assay: as above; details: protein: recombinant; tags: N-terminal GST; dsDNA, one strand shown
T1 sequence: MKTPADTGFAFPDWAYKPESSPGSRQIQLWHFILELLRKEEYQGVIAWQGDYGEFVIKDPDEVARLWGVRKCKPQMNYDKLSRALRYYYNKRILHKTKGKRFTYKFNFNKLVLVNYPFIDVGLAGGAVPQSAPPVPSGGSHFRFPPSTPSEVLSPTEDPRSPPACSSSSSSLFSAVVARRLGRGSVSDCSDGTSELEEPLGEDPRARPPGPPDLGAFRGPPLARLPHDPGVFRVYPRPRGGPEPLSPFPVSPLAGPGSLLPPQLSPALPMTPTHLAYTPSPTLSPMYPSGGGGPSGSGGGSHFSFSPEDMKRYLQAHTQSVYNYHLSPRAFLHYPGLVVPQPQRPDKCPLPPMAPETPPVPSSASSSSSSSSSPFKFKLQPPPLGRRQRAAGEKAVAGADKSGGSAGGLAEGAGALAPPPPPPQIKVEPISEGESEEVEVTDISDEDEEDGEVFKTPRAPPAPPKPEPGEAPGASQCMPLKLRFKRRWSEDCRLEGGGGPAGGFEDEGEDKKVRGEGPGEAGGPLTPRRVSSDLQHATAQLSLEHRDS
How it was run: as §1

Point of comparison: GCTTGC, binding signal 1.24 fold enrichment (6-mer frequency, TF over GST control). Against it:
- CCTACT — higher, 1.7 fold enrichment (6-mer frequency, TF over GST control)
- TCCTAG — higher, 1.26 fold enrichment (6-mer frequency, TF over GST control)
- GCACTT — higher, 1.61 fold enrichment (6-mer frequency, TF over GST control)
- TATCAT — lower, 1.14 fold enrichment (6-mer frequency, TF over GST control)
- ATAGTA — lower, 1.23 fold enrichment (6-mer frequency, TF over GST control)
- TCATCC — lower, 1.2 fold enrichment (6-mer frequency, TF over GST control)
- CCATAA — the same, 1.24 fold enrichment (6-mer frequency, TF over GST control)
- TACGCG — lower, 1.13 fold enrichment (6-mer frequency, TF over GST control)
- TAATCT — higher, 1.39 fold enrichment (6-mer frequency, TF over GST control)
- TTCGTT — higher, 1.37 fold enrichment (6-mer frequency, TF over GST control)
- TCAACC — higher, 1.3 fold enrichment (6-mer frequency, TF over GST control)
- TGCTAT — higher, 1.33 fold enrichment (6-mer frequency, TF over GST control)
- CTACTC — higher, 1.48 fold enrichment (6-mer frequency, TF over GST control)
- ATCAAC — lower, 1.15 fold enrichment (6-mer frequency, TF over GST control)
- CTTGCG — higher, 1.41 fold enrichment (6-mer frequency, TF over GST control)
- ATGTTC — higher, 1.27 fold enrichment (6-mer frequency, TF over GST control)
- ATGAGC — higher, 1.29 fold enrichment (6-mer frequency, TF over GST control)
- AAATCA — lower, 1.23 fold enrichment (6-mer frequency, TF over GST control)
- TGACCC — higher, 1.4 fold enrichment (6-mer frequency, TF over GST control)
- TAAATT — higher, 1.3 fold enrichment (6-mer frequency, TF over GST control)
- TCCTTG — higher, 1.39 fold enrichment (6-mer frequency, TF over GST control)
- CCATAT — lower, 1.23 fold enrichment (6-mer frequency, TF over GST control)
- CTAACT — higher, 1.32 fold enrichment (6-mer frequency, TF over GST control)
- CTGCTT — higher, 1.67 fold enrichment (6-mer frequency, TF over GST control)
- AATTAC — higher, 1.35 fold enrichment (6-mer frequency, TF over GST control)
- TGTGCT — lower, 1.19 fold enrichment (6-mer frequency, TF over GST control)
- ATACAA — lower, 1.15 fold enrichment (6-mer frequency, TF over GST control)
- TTACTA — higher, 1.27 fold enrichment (6-mer frequency, TF over GST control)
- ACTCGT — higher, 1.25 fold enrichment (6-mer frequency, TF over GST control)
- AAACAA — higher, 1.25 fold enrichment (6-mer frequency, TF over GST control)
- AAAAAG — lower, 1.22 fold enrichment (6-mer frequency, TF over GST control)
- CCCGAT — lower, 1.22 fold enrichment (6-mer frequency, TF over GST control)
- TATTCA — higher, 1.36 fold enrichment (6-mer frequency, TF over GST control)
- CAATTA — lower, 1.13 fold enrichment (6-mer frequency, TF over GST control)
- CTTTTG — higher, 1.62 fold enrichment (6-mer frequency, TF over GST control)
- ACGTCC — higher, 1.49 fold enrichment (6-mer frequency, TF over GST control)
- CCCTTC — higher, 1.25 fold enrichment (6-mer frequency, TF over GST control)
- ATGACA — higher, 1.31 fold enrichment (6-mer frequency, TF over GST control)
- AATCAA — lower, 1.17 fold enrichment (6-mer frequency, TF over GST control)

target: T2, ETV3L (Homo sapiens, UniProt Q6ZN32 1-361); assay: as above; details: protein: recombinant; tags: N-terminal GST; dsDNA, one strand shown
T2 sequence: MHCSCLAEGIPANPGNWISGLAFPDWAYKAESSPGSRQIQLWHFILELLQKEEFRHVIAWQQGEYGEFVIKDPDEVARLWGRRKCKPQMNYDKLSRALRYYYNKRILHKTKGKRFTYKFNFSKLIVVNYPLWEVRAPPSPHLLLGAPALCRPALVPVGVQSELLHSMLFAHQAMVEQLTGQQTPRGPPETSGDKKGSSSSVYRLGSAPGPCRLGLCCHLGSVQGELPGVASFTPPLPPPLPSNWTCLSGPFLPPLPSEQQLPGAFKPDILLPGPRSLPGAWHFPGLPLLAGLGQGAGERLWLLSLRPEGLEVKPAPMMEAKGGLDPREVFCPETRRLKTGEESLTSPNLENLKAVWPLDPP
How it was run: as §1

Point of comparison: ACTCGT, binding signal 1.26 fold enrichment (6-mer frequency, TF over GST control). Against it:
- CCTACT — higher, 1.53 fold enrichment (6-mer frequency, TF over GST control)
- TCCTAG — lower, 1.08 fold enrichment (6-mer frequency, TF over GST control)
- GCACTT — higher, 1.84 fold enrichment (6-mer frequency, TF over GST control)
- TATCAT — lower, 1.21 fold enrichment (6-mer frequency, TF over GST control)
- ATAGTA — lower, 1.11 fold enrichment (6-mer frequency, TF over GST control)
- TCATCC — higher, 1.42 fold enrichment (6-mer frequency, TF over GST control)
- CCATAA — lower, 1.22 fold enrichment (6-mer frequency, TF over GST control)
- TACGCG — lower, 1.13 fold enrichment (6-mer frequency, TF over GST control)
- TAATCT — higher, 1.32 fold enrichment (6-mer frequency, TF over GST control)
- GCTTGC — higher, 1.29 fold enrichment (6-mer frequency, TF over GST control)
- TTCGTT — higher, 1.37 fold enrichment (6-mer frequency, TF over GST control)
- TCAACC — lower, 1.24 fold enrichment (6-mer frequency, TF over GST control)
- TGCTAT — higher, 1.4 fold enrichment (6-mer frequency, TF over GST control)
- CTACTC — higher, 1.45 fold enrichment (6-mer frequency, TF over GST control)
- ATCAAC — lower, 1.23 fold enrichment (6-mer frequency, TF over GST control)
- CTTGCG — higher, 1.39 fold enrichment (6-mer frequency, TF over GST control)
- ATGTTC — higher, 1.31 fold enrichment (6-mer frequency, TF over GST control)
- ATGAGC — lower, 1.14 fold enrichment (6-mer frequency, TF over GST control)
- AAATCA — higher, 1.27 fold enrichment (6-mer frequency, TF over GST control)
- TGACCC — higher, 1.3 fold enrichment (6-mer frequency, TF over GST control)
- TAAATT — higher, 1.32 fold enrichment (6-mer frequency, TF over GST control)
- TCCTTG — higher, 1.29 fold enrichment (6-mer frequency, TF over GST control)
- CCATAT — higher, 1.27 fold enrichment (6-mer frequency, TF over GST control)
- CTAACT — lower, 1.19 fold enrichment (6-mer frequency, TF over GST control)
- CTGCTT — higher, 1.7 fold enrichment (6-mer frequency, TF over GST control)
- AATTAC — lower, 1.25 fold enrichment (6-mer frequency, TF over GST control)
- TGTGCT — lower, 1.12 fold enrichment (6-mer frequency, TF over GST control)
- ATACAA — lower, 1.12 fold enrichment (6-mer frequency, TF over GST control)
- TTACTA — higher, 1.32 fold enrichment (6-mer frequency, TF over GST control)
- AAACAA — higher, 1.32 fold enrichment (6-mer frequency, TF over GST control)
- AAAAAG — the same, 1.26 fold enrichment (6-mer frequency, TF over GST control)
- CCCGAT — lower, 1.14 fold enrichment (6-mer frequency, TF over GST control)
- TATTCA — higher, 1.43 fold enrichment (6-mer frequency, TF over GST control)
- CAATTA — lower, 1.11 fold enrichment (6-mer frequency, TF over GST control)
- CTTTTG — higher, 1.31 fold enrichment (6-mer frequency, TF over GST control)
- ACGTCC — higher, 1.59 fold enrichment (6-mer frequency, TF over GST control)
- CCCTTC — higher, 1.44 fold enrichment (6-mer frequency, TF over GST control)
- ATGACA — higher, 1.28 fold enrichment (6-mer frequency, TF over GST control)
- AATCAA — lower, 1.24 fold enrichment (6-mer frequency, TF over GST control)
